# Source: PubChem BioAssay (NCI)
# This is part of a sample that, as a whole, favours compounds with a hit. Of some 83,000 tested, about 20% had one in any assay.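 For each line, cells grew in 96-well plates with the test compound present at a single concentration for 48 hours.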 Activity calls are given as the source filed them. Rule for the calls: active = growth percent below 10; inactive = the rest.
# System: SN12C renal
# Test: NCI-60 one-dose screen, 48 h (100 = growth as untreated, 0 = no growth, -100 = all killed)
# Settings: 10 µM unless noted
row,SMILES,growth
1,C=C(CN1CC=CCC1)[C@@H]1CC[C@]2(COC(C)=O)CC[C@]3(C)[C@H](CC[C@@H]4[C@@]5(C)CC[C@H](O)C(C)(C)[C@@H]5CC[C@]43C)[C@@H]12,97.8% (inactive)
2,C/C=C(/C)C(=O)O[C@@H]1CC(C)(C)CC2C34OC(=O)[C@@]21CC[C@@]3(C)[C@]1(C)CCC2C(C)(C)C(=O)CC[C@]2(C)C1C[C@@H]4Cl (stereo partly drawn),102% (inactive)
3,CC1=CC=C(NC(=O)/C=C/c2ccccc2)CC1Nc1nccc(-c2cccnc2)n1 (stereo not drawn),50.3% (inactive)
4,COc1ccc(-c2[nH]c3ccccc3c2-c2ccc(OC)cc2)cc1,63.4% (inactive)
5,CC[C@]12CN3CCc4c([nH]c5ccccc45)[C@@](C(=O)OC)(c4cc5c(cc4OC)N(C)[C@H]4[C@@](O)(C(=O)OC)[C@H](OC(C)=O)[C@]6(CC)C=CCN7CC[C@]54[C@@H]76)CC(C3)[C@H]1O2 (stereo partly drawn),29.1% (inactive)
6,CCCCC1=C(Br)C(=O)c2nc(C)ccc2C1=O,91.6% (inactive)
7,Nc1ncc(-c2ccc3ncnc(N4CCc5ccc(Cl)cc54)c3c2)cc1C(F)(F)F,20.6% (inactive)
8,COc1ccc(-c2nnc3n(C)c(=O)c4ccccc4n23)cc1O,30.3% (inactive)
